Assay results as given in the supplement of paper PMC11482750.
± gives the standard deviation of the averaged measurements.

compound: C=CCN=C=S [allyl isothiocyanate]; assay: control-subtracted net OSN firing rate; higher = stronger neuronal activation; settings: odorant dilution (vol/vol): 1/100
Method in brief: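 Single sensillum recordings were taken from palp or antennal olfactory sensory neurons of 1–5-day-old fed females of Scaptomyza species or of D. melanogaster wild-type, mutant or at1 empty-neuron lines expressing Or42a homologs. Odorants (1:100 vol/vol in mineral oil or dimethyl sulfoxide) were pulsed for 1 s into 16 ml/min filtered air. Replicate means are given of spikes counted over 0.5 s from 0.2 s after onset, after background subtraction, doubling and solvent correction.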

Point of comparison: Canton-S (D. melanogaster) ab9a, “control-subtracted net OSN firing rate” value 41 ± 45 spikes/s. Against it:
- Or42a- (D. melanogaster) pb1a — within error, -2.5 ± 4 spikes/s
- Canton-S (D. melanogaster) ab7b — within error, -5.14 ± 9.4 spikes/s
- Canton-S (D. melanogaster) ai2a — within error, 4 ± 7.8 spikes/s
- Canton-S (D. melanogaster) at4a — within error, -3 ± 7.5 spikes/s
- Canton-S (D. melanogaster) ab3b — within error, -4.33 ± 7.5 spikes/s
- Canton-S (D. melanogaster) at1 — within error, -0.286 ± 14 spikes/s
- TrpA1- (D. melanogaster) pb1a — higher, 152 ± 22 spikes/s
- Canton-S (D. melanogaster) ab5a — within error, -2 ± 7.1 spikes/s
- Canton-S (D. melanogaster) ab10a — within error, 8.8 ± 6.8 spikes/s
- Canton-S (D. melanogaster) ab5b — within error, -3.14 ± 11 spikes/s
- Canton-S (D. melanogaster) ab2b — within error, -6 ± 4 spikes/s
- Canton-S (D. melanogaster) ab2a — within error, -1.33 ± 2.4 spikes/s
- Canton-S (D. melanogaster) ab7a — within error, -8.86 ± 13 spikes/s
- Canton-S (D. melanogaster) at4b — within error, -3 ± 6.5 spikes/s
- Canton-S (D. melanogaster) ab1b — within error, 15.3 ± 20 spikes/s
- Canton-S (D. melanogaster) ab10b — within error, 0.4 ± 5.7 spikes/s
- Canton-S (D. melanogaster) ab4b — within error, -2.57 ± 3.2 spikes/s
- Canton-S (D. melanogaster) ab8a — within error, 31.1 ± 18 spikes/s
- Canton-S (D. melanogaster) at4c — within error, 1.33 ± 4.7 spikes/s
- Canton-S (D. melanogaster) ab6a — within error, 2.67 ± 5.9 spikes/s
- Canton-S (D. melanogaster) ab3a — within error, 30 ± 16 spikes/s
- Canton-S (D. melanogaster) ab6b — within error, -5.33 ± 19 spikes/s
- Canton-S (D. melanogaster) ai3c — within error, 6 ± 13 spikes/s
- w1118 (D. melanogaster) pb1a — within error, 91.3 ± 46 spikes/s
- Canton-S (D. melanogaster) ai2b — within error, -1.14 ± 4.3 spikes/s
- Canton-S (D. melanogaster) ab9b — within error, 2.33 ± 17 spikes/s
- Canton-S (D. melanogaster) ai3b — within error, 3.67 ± 7.3 spikes/s
- Canton-S (D. melanogaster) ab8b — within error, 45.4 ± 36 spikes/s
- Canton-S (D. melanogaster) ab1d — within error, -4.33 ± 9.1 spikes/s
- Canton-S (D. melanogaster) ab4a — within error, 83.1 ± 18 spikes/s
- Canton-S (D. melanogaster) ab1c — within error, -3.33 ± 11 spikes/s
- Canton-S (D. melanogaster) ab1a — within error, -3.67 ± 15 spikes/s
- Canton-S (D. melanogaster) ai3a — within error, 0.667 ± 6 spikes/s
